Our source for the binding signal values is article PMC9911399, “Two distinct binding modes provide the RNA-binding protein RbFox with extraordinary sequence specificity”.

Numbering of substitutions follows the chain as printed; changes in the protein carry UniProt numbers. In all, about 16,000 sequences were measured (“ka relative to ugcaugu”: median about 0.096, highest 2% from about 0.35 on). The full list was thinned out, with the highest values kept by preference.

The labels stand for the following.
T1: RBFOX1 RRM RbFoxmut (Fox-RRM*) (Homo sapiens, UniProt Q9NWB1 109-208, R118D;E147R;N151S;E152T)
T1 sequence: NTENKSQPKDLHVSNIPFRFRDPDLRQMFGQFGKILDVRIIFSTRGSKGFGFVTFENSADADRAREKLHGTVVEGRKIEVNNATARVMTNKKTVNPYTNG

B1: ACGUAGU (DNA:RNA)
RNA: GGGAGACCGGAAUUCAGAUUGUCCACGUAGUUUAAAUCCCGUCGUAGCCACCA
DNA 1: CAATCTGAATTCCGGTCTCCC
DNA 2: TGGTGGCTACGACGGGATT
B2: CAACGCA (DNA:RNA)
RNA: GGGAGACCGGAAUUCAGAUUGUCCCAACGCAUUAAAUCCCGUCGUAGCCACCA
DNA 1: CAATCTGAATTCCGGTCTCCC
DNA 2: TGGTGGCTACGACGGGATT
B3: UGUAUAC (DNA:RNA)
RNA: GGGAGACCGGAAUUCAGAUUGUCCUGUAUACUUAAAUCCCGUCGUAGCCACCA
DNA 1: CAATCTGAATTCCGGTCTCCC
DNA 2: TGGTGGCTACGACGGGATT
B4: UUCCAAG (DNA:RNA)
RNA: B3 RNA with G26U, U27C, A28C, U29A, C31G
DNA 1: CAATCTGAATTCCGGTCTCCC
DNA 2: TGGTGGCTACGACGGGATT
B5: AUCGUGG (DNA:RNA)
RNA: B1 RNA with C26U, G27C, U28G, A29U, U31G
DNA 1: CAATCTGAATTCCGGTCTCCC
DNA 2: TGGTGGCTACGACGGGATT
B6: CGUUUCG (DNA:RNA)
RNA: B3 RNA with U25C, A28U, A30C, C31G
DNA 1: CAATCTGAATTCCGGTCTCCC
DNA 2: TGGTGGCTACGACGGGATT
B7: CAAAACG (DNA:RNA)
RNA: B2 RNA with C28A, G29A, A31G
DNA 1: CAATCTGAATTCCGGTCTCCC
DNA 2: TGGTGGCTACGACGGGATT
B8: GAGAGGA (DNA:RNA)
RNA: B2 RNA with C25G, A27G, C28A, C30G
DNA 1: CAATCTGAATTCCGGTCTCCC
DNA 2: TGGTGGCTACGACGGGATT
B9: GUAUGAG (DNA:RNA)
RNA: B2 RNA with C25G, A26U, C28U, C30A, A31G
DNA 1: CAATCTGAATTCCGGTCTCCC
DNA 2: TGGTGGCTACGACGGGATT
B10: GAAUGAG (DNA:RNA)
RNA: B2 RNA with C25G, C28U, C30A, A31G
DNA 1: CAATCTGAATTCCGGTCTCCC
DNA 2: TGGTGGCTACGACGGGATT
B11: GAUUGAG (DNA:RNA)
RNA: B2 RNA with C25G, A27U, C28U, C30A, A31G
DNA 1: CAATCTGAATTCCGGTCTCCC
DNA 2: TGGTGGCTACGACGGGATT
B12: CGAUGAG (DNA:RNA)
RNA: B2 RNA with A26G, C28U, C30A, A31G
DNA 1: CAATCTGAATTCCGGTCTCCC
DNA 2: TGGTGGCTACGACGGGATT
B13: CUAUGAG (DNA:RNA)
RNA: B2 RNA with A26U, C28U, C30A, A31G
DNA 1: CAATCTGAATTCCGGTCTCCC
DNA 2: TGGTGGCTACGACGGGATT
B14: GGAUGAG (DNA:RNA)
RNA: B2 RNA with C25G, A26G, C28U, C30A, A31G
DNA 1: CAATCTGAATTCCGGTCTCCC
DNA 2: TGGTGGCTACGACGGGATT
B15: AUUACUA (DNA:RNA)
RNA: B3 RNA with U25A, G26U, U29C, A30U, C31A
DNA 1: CAATCTGAATTCCGGTCTCCC
DNA 2: TGGTGGCTACGACGGGATT
B16: GGCAUUG (DNA:RNA)
RNA: B3 RNA with U25G, U27C, A30U, C31G
DNA 1: CAATCTGAATTCCGGTCTCCC
DNA 2: TGGTGGCTACGACGGGATT
B17: GGCAUCG (DNA:RNA)
RNA: B3 RNA with U25G, U27C, A30C, C31G
DNA 1: CAATCTGAATTCCGGTCTCCC
DNA 2: TGGTGGCTACGACGGGATT
B18: GGCAUUC (DNA:RNA)
RNA: B3 RNA with U25G, U27C, A30U
DNA 1: CAATCTGAATTCCGGTCTCCC
DNA 2: TGGTGGCTACGACGGGATT
B19: GGCACCG (DNA:RNA)
RNA: B3 RNA with U25G, U27C, U29C, A30C, C31G
DNA 1: CAATCTGAATTCCGGTCTCCC
DNA 2: TGGTGGCTACGACGGGATT
B20: GGCAUCC (DNA:RNA)
RNA: B3 RNA with U25G, U27C, A30C
DNA 1: CAATCTGAATTCCGGTCTCCC
DNA 2: TGGTGGCTACGACGGGATT
B21: GUCGGCA (DNA:RNA)
RNA: B2 RNA with C25G, A26U, A27C, C28G
DNA 1: CAATCTGAATTCCGGTCTCCC
DNA 2: TGGTGGCTACGACGGGATT
B22: CGAUGAA (DNA:RNA)
RNA: B2 RNA with A26G, C28U, C30A
DNA 1: CAATCTGAATTCCGGTCTCCC
DNA 2: TGGTGGCTACGACGGGATT
B23: AAAAUAC (DNA:RNA)
RNA: B3 RNA with U25A, G26A, U27A
DNA 1: CAATCTGAATTCCGGTCTCCC
DNA 2: TGGTGGCTACGACGGGATT
B24: CCACGAC (DNA:RNA)
RNA: B2 RNA with A26C, C30A, A31C
DNA 1: CAATCTGAATTCCGGTCTCCC
DNA 2: TGGTGGCTACGACGGGATT
B25: AUUAACG (DNA:RNA)
RNA: B1 RNA with C26U, G27U, U28A, G30C, U31G
DNA 1: CAATCTGAATTCCGGTCTCCC
DNA 2: TGGTGGCTACGACGGGATT
B26: AUGAAUG (DNA:RNA)
RNA: B1 RNA with C26U, U28A, G30U, U31G
DNA 1: CAATCTGAATTCCGGTCTCCC
DNA 2: TGGTGGCTACGACGGGATT
B27: AUGAAUC (DNA:RNA)
RNA: B1 RNA with C26U, U28A, G30U, U31C
DNA 1: CAATCTGAATTCCGGTCTCCC
DNA 2: TGGTGGCTACGACGGGATT
B28: AUGAUUC (DNA:RNA)
RNA: B3 RNA with U25A, G26U, U27G, A30U
DNA 1: CAATCTGAATTCCGGTCTCCC
DNA 2: TGGTGGCTACGACGGGATT
B29: AUGAUUG (DNA:RNA)
RNA: B1 RNA with C26U, U28A, A29U, G30U, U31G
DNA 1: CAATCTGAATTCCGGTCTCCC
DNA 2: TGGTGGCTACGACGGGATT
B30: AUCCAUG (DNA:RNA)
RNA: B1 RNA with C26U, G27C, U28C, G30U, U31G
DNA 1: CAATCTGAATTCCGGTCTCCC
DNA 2: TGGTGGCTACGACGGGATT
B31: ACCAUGA (DNA:RNA)
RNA: B1 RNA with G27C, U28A, A29U, U31A
DNA 1: CAATCTGAATTCCGGTCTCCC
DNA 2: TGGTGGCTACGACGGGATT

The target in this experiment is T1, RBFOX1 RRM RbFoxmut (Fox-RRM*). Put plainly: EMSA; HiTS-Eq, 1 nM pool, 10 min; buffer printed only for the single-RNA assays: 10 mM Tris pH 7.5, 150 mM NaCl, 3.4 mM EDTA, 0.001% NP-40, 30 C. The note with it: tags: His6 N-terminal (pET28a); label: 5' 32P. The method, boiled down: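 Purified wild-type or mutant RbFox RRM at increasing concentrations was equilibrated with 1 nM of 5′-radiolabelled RNA carrying 7 randomized nucleotides for 10 min in 50 µL. Unbound RNA was separated by 8% native PAGE and sequenced. Relative association constants came from read-count changes of each RNA species compared with the control reaction, normalised to the cognate motif.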
Regarding B1, the binding signal is 0.15 KA relative to UGCAUGU.

With B2, the binding signal was 0.161 KA relative to UGCAUGU. The value for B3 was 0.114 KA relative to UGCAUGU. The value for B4 was 0.0952 KA relative to UGCAUGU; that for B5 was 0.124 KA relative to UGCAUGU. The value for B6 was 0.17 KA relative to UGCAUGU; that for B7 was 0.0837 KA relative to UGCAUGU; that for B8 was 0.0596 KA relative to UGCAUGU. Consider B9, for which the binding signal is 0.513 KA relative to UGCAUGU. The value for B10 was 0.983 KA relative to UGCAUGU; that for B11 was 0.183 KA relative to UGCAUGU. The value for B12 was 0.133 KA relative to UGCAUGU; that for B13 was 0.107 KA relative to UGCAUGU. The value for B14 was 0.225 KA relative to UGCAUGU.

As for B15, the binding signal was 0.129 KA relative to UGCAUGU. On to B16, for which the binding signal is 0.394 KA relative to UGCAUGU. For B17 the value was 0.467 KA relative to UGCAUGU; for B18, 0.119 KA relative to UGCAUGU. The value for B19 was 0.132 KA relative to UGCAUGU; that for B20 was 0.229 KA relative to UGCAUGU; that for B21 was 0.13 KA relative to UGCAUGU. On to B22, for which the binding signal was 0.123 KA relative to UGCAUGU. For B23 the value was 0.076 KA relative to UGCAUGU; for B24, 0.0943 KA relative to UGCAUGU; for B25, 0.134 KA relative to UGCAUGU. As for B26, the binding signal was 1.02 KA relative to UGCAUGU. For B27 the value was 0.334 KA relative to UGCAUGU; for B28, 0.139 KA relative to UGCAUGU.

B29: the binding signal is 0.428 KA relative to UGCAUGU.

With B30, the binding signal was 0.1 KA relative to UGCAUGU.

As to B31, the binding signal is 0.076 KA relative to UGCAUGU.
